{"source": "the supplement of paper PMC12282887", "tested_on": "E. coli BW25113 marRABp lux reporter", "test": "promoter activity interaction Z-score (Lux/OD deviation from empty-vector control); higher = stronger promoter induction by the compound", "method": "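E. coli BW25113 (wild type or ΔmarA/ΔsoxS/Δrob) carrying pTU175 luxCDABE promoter reporters was grown in LB in 384-well plates at 37°C with each of 94 compounds at 4 two-fold concentrations, in biological duplicates. Luminescence and OD600 were read every 30 min for 12 h and integrated as AUC over 8 h (0-8 h WT, 1-9 h mutants). Lux AUC was divided by OD AUC; the interaction score is the residual of a Huber robust fit of each promoter against the empty-vector control, then Z-transformed per promoter.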", "note": "± gives the standard deviation of the averaged measurements.", "data": [{"smiles": "C[C@H]1COc2c(N3CCN(C)CC3)c(F)cc3c(=O)c(C(=O)O)cn1c23", "note": "[Levofloxacin]", "values": [{"measurement": "promoter activity interaction Z-score", "setting": "0.0045 µg/ml, genetic background: wild type", "value": "0.0777 ± 0.09"}, {"measurement": "promoter activity interaction Z-score", "setting": "0.0045 µg/ml, genetic background: ΔmarA", "value": "0.886 ± 0.81"}, {"measurement": "promoter activity interaction Z-score", "setting": "0.0045 µg/ml, genetic background: Δrob", "value": "0.457 ± 0.39"}, {"measurement": "promoter activity interaction Z-score", "setting": "0.0045 µg/ml, genetic background: ΔsoxS", "value": "0.129 ± 0.058"}, {"measurement": "promoter activity interaction Z-score", "setting": "0.009 µg/ml, genetic background: wild type", "value": "1.81 ± 0.43"}, {"measurement": "promoter activity interaction Z-score", "setting": "0.009 µg/ml, genetic background: Δrob", "value": 2.37}, {"measurement": "promoter activity interaction Z-score", "setting": "0.009 µg/ml, genetic background: ΔsoxS", "value": "1.61 ± 0.18"}]}, {"smiles": "CC[C@H]1OC(=O)[C@H](C)[C@@H](O[C@H]2C[C@@](C)(OC)[C@@H](O)[C@H](C)O2)[C@H](C)[C@@H](O[C@@H]2O[C@H](C)C[C@H](N(C)C)[C@H]2O)[C@](C)(O)C[C@@H](C)C(=O)[C@H](C)[C@@H](O)[C@]1(C)O", "note": "[Erythromycin]", "values": [{"measurement": "promoter activity interaction Z-score", "setting": "1.8 µg/ml, genetic background: wild type", "value": "0.316 ± 0.064"}, {"measurement": "promoter activity interaction Z-score", "setting": "1.8 µg/ml, genetic background: ΔmarA", "value": "0.0943 ± 0.048"}, {"measurement": "promoter activity interaction Z-score", "setting": "1.8 µg/ml, genetic background: Δrob", "value": "0.109 ± 0.022"}, {"measurement": "promoter activity interaction Z-score", "setting": "1.8 µg/ml, genetic background: ΔsoxS", "value": "0.268 ± 0.14"}, {"measurement": "promoter activity interaction Z-score", "setting": "3.7 µg/ml, genetic background: wild type", "value": "0.459 ± 0.1"}, {"measurement": "promoter activity interaction Z-score", "setting": "3.7 µg/ml, genetic background: ΔmarA", "value": "0.54 ± 0.35"}, {"measurement": "promoter activity interaction Z-score", "setting": "3.7 µg/ml, genetic background: Δrob", "value": "0.617 ± 0.38"}, {"measurement": "promoter activity interaction Z-score", "setting": "3.7 µg/ml, genetic background: ΔsoxS", "value": "0.806 ± 0.22"}, {"measurement": "promoter activity interaction Z-score", "setting": "7.3 µg/ml, genetic background: wild type", "value": "1.87 ± 0.21"}, {"measurement": "promoter activity interaction Z-score", "setting": "7.3 µg/ml, genetic background: ΔmarA", "value": "1.31 ± 0.22"}, {"measurement": "promoter activity interaction Z-score", "setting": "7.3 µg/ml, genetic background: Δrob", "value": "1.34 ± 0.3"}, {"measurement": "promoter activity interaction Z-score", "setting": "7.3 µg/ml, genetic background: ΔsoxS", "value": "1.3 ± 0.3"}, {"measurement": "promoter activity interaction Z-score", "setting": "14.7 µg/ml, genetic background: wild type", "value": "2.2 ± 0.17"}, {"measurement": "promoter activity interaction Z-score", "setting": "14.7 µg/ml, genetic background: ΔmarA", "value": 2.59}]}, {"smiles": "NC(N)=S", "note": "[Thiourea]", "values": [{"measurement": "promoter activity interaction Z-score", "setting": "4.8 µg/ml, genetic background: wild type", "value": "-0.23 ± 0.42"}, {"measurement": "promoter activity interaction Z-score", "setting": "4.8 µg/ml, genetic background: ΔmarA", "value": "-0.11 ± 0.25"}, {"measurement": "promoter activity interaction Z-score", "setting": "4.8 µg/ml, genetic background: Δrob", "value": "-0.246 ± 0.076"}, {"measurement": "promoter activity interaction Z-score", "setting": "4.8 µg/ml, genetic background: ΔsoxS", "value": "-0.231 ± 0.24"}, {"measurement": "promoter activity interaction Z-score", "setting": "9.5 µg/ml, genetic background: wild type", "value": "-0.161 ± 0.13"}, {"measurement": "promoter activity interaction Z-score", "setting": "9.5 µg/ml, genetic background: ΔmarA", "value": "0.055 ± 0.11"}, {"measurement": "promoter activity interaction Z-score", "setting": "9.5 µg/ml, genetic background: Δrob", "value": "-0.0456 ± 0.0082"}, {"measurement": "promoter activity interaction Z-score", "setting": "9.5 µg/ml, genetic background: ΔsoxS", "value": "-0.157 ± 0.14"}, {"measurement": "promoter activity interaction Z-score", "setting": "19 µg/ml, genetic background: wild type", "value": "-0.209 ± 0.12"}, {"measurement": "promoter activity interaction Z-score", "setting": "19 µg/ml, genetic background: ΔmarA", "value": "-0.407 ± 0.02"}, {"measurement": "promoter activity interaction Z-score", "setting": "19 µg/ml, genetic background: Δrob", "value": "-0.154 ± 0.11"}, {"measurement": "promoter activity interaction Z-score", "setting": "19 µg/ml, genetic background: ΔsoxS", "value": "-0.149 ± 0.038"}, {"measurement": "promoter activity interaction Z-score", "setting": "38.1 µg/ml, genetic background: wild type", "value": "-0.45 ± 0.34"}, {"measurement": "promoter activity interaction Z-score", "setting": "38.1 µg/ml, genetic background: ΔmarA", "value": "-0.162 ± 0.17"}, {"measurement": "promoter activity interaction Z-score", "setting": "38.1 µg/ml, genetic background: Δrob", "value": "-0.0285 ± 0.12"}, {"measurement": "promoter activity interaction Z-score", "setting": "38.1 µg/ml, genetic background: ΔsoxS", "value": "-0.0935 ± 0.032"}]}]}
